Screening data as filed in PubChem BioAssay.
Sampled rows, rich in hits. Any-hit rate of the full collection: about 3.4%.
VDR inhibitor = blocks the human vitamin D receptor; P11473; VDR-SRC2-3 peptide fluorescence polarization, 2 h; Potency, µM, for inactives: max response, negative = inhibition, most hits filed as inhibitors; 400,000 compounds, 0.93% hits; also: % is scaled to controls: 0 for no effect and ±100 for the full control effect
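Fluorescence polarization assay of small-molecule disruption of VDR binding to coregulator peptide SRC2-3. Compounds and controls pin-transferred, then read after 2 h incubation at ambient room temperature.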
Mito fusion yeast = blocks mitochondrial division or promotes mitochondrial fusion | S. cerevisiae fusion-defective mutant growth rescue, CellTiterGlo 48 h | Potency, µM (titrated, usually from 46.1 µM), inactives show at the highest dose growth rescue (activation), hits mostly activators | 320,000 compounds, 0.23% hits; also: % of control where 0% means no effect; nearly all actives have a fitted effect of over 45% in size
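Compounds are tested for their ability to restore growth of mitochondrial fusion-defective yeast strains at non-permissive 37C in YPEG medium over 48 hours. Viability is quantified by luciferase luminescence.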
PLK1 PBD inh = inhibitors of human PLK1 polo-box domain binding. AID 720504. Plk1 PBD binding of FITC phosphopeptide, fluorescence polarization. 360,000 compounds, 2.8% hits. P53350. Potency, µM, without a hit: max response, negative = inhibition, usual class: inhibitors; also: series mostly up to about 57 µM; % is scaled to controls: 0 for no effect and ±100 for the full control effect; nearly all actives have a fitted effect of over 65% in size
GLS inhibitor = inhibitors of human glutaminase (GLS). GLS enzymatic activity, qHTS titration. 410,000 compounds, 0.21% hits. O94925. Potency, µM (top dose mostly 45.5 µM), inactives show at the top dose activity change, negative = inhibition, most hits filed as inhibitors; also: % is scaled to controls: 0 for no effect and ±100 for the full control effect
Target sequence (O94925 whole entry, looked up): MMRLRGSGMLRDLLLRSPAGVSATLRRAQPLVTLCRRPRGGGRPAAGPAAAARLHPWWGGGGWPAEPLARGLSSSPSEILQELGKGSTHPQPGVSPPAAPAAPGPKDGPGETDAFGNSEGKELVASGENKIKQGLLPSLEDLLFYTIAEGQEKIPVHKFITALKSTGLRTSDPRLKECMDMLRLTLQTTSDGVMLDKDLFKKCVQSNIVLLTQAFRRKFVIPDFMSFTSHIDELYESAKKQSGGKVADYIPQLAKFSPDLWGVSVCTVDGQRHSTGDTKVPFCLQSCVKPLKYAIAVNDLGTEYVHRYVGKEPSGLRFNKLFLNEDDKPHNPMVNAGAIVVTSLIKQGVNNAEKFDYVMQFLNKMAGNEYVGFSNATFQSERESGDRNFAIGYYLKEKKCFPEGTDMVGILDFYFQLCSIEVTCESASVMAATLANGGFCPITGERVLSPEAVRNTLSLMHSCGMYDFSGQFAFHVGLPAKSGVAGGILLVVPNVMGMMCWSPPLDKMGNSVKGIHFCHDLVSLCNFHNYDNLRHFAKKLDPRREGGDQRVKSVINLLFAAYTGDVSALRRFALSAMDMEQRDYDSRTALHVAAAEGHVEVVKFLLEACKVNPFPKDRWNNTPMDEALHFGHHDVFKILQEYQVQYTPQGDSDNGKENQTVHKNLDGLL
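hKGA in 45 mM KH2PO4 (pH 8.2), 0.02% Tween-20 with compound, then 1mM L-Glutamine (stock as added) plus glutamate oxidase/HRP/Amplex red coupling mix. Fluorescence read initially and after 30 min at RT; signal change reflects glutamate formation.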
GCN5L2 inh = blocks human GCN5L2 histone acetyltransferase; Q92830; GCN5L2 HAT assay, ThioGlo1 CoA-SH fluorescence; Potency, µM (highest dose often 58.9 µM), inactives show at the highest dose activity change, negative = inhibition, actives largely listed as inhibitors; 390,000 compounds, 0.21% hits; AID 504327; also: % is scaled to controls: 0 for no effect and ±100 for the full control effect
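Free CoA generated was detected with ThioGlo1 (50uM) fluorescence at Ex340nm/Em540nm, read immediately and after 20 min at room temperature. Enzyme, 20 nM in HEPES pH 7.5 buffer, saw compounds 15 min before adding 75uM H3(1-25) peptide and 70uM acetyl-CoA.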
PKM2 activator = PKM2 (human) enzyme activation. P14618. purified PKM2, Kinase-Glo ATP luminescence, activation; response scale: 0% is enzyme alone, no compound. Potency, µM (titrated, usually from 57.5 µM), inactives show at the top dose activation, actives largely listed as activators. 260,000 compounds, 0.34% hits. AID 1631; also: % is scaled to controls: 0 for no effect and ±100 for the full control effect; nearly all actives have a fitted effect of over 55% in size
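ATP formation by purified human PK-M2, quantified via coupled luciferase luminescence after 1 h at room temperature with 0.1 mM ADP and 0.5 mM PEP final.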
An asterisk follows results filed as active; [ ] = dose if it differs, or a comment. Calls follow the shape of the dose curve; as a rule, active = well fitted curve in the direction sought with a large enough effect; inconclusive = small, poorly fitted or top-dose-only effect, or another doubt; inactive = no such curve, though single readings can be large; an effect the other way counts as inactive or inconclusive. Potency is read from the fitted curve at half-maximal effect.

How did O=C1C(Cc2ccccc2)Nc2ncnc(N3CCc4ccccc4C3)c2N1Cc1ccccc1 (stereo not drawn) do in these assays?
VDR inhibitor: -17%; PLK1 PBD inh: 42µM*; GLS inhibitor: 7%; GCN5L2 inh: -6%

How did O=C(N/C(=C/c1ccc(F)cc1)C(=O)N1CCOCC1)c1ccco1 do in these assays?
PLK1 PBD inh: 6%; GLS inhibitor: 4%

What do the screens show for `Cn1c(SCc2ccc(F)cc2)nc2ccc(C(=O)NCc3ccc(F)cc3)cc21`?
VDR inhibitor: 4%; GLS inhibitor: -2%; GCN5L2 inh: -13%

How did COc1ccc(/C=N/N=C2/NC(=O)C(CC(=O)O)S2)cc1OCc1ccc(Cl)cc1 (stereo not drawn) do in these assays?
VDR inhibitor: -20%; Mito fusion yeast: 6%; PLK1 PBD inh: -21%; GLS inhibitor: 4%; GCN5L2 inh: -5%; PKM2 activator: -18%

Results for Cc1cn(CCOc2ccc(Cl)cc2)c(=O)[nH]c1=O ?
VDR inhibitor: -21%; Mito fusion yeast: 13%; PLK1 PBD inh: -20%; GLS inhibitor: 8%; GCN5L2 inh: -14%

What do the screens show for `CCCCOc1ccccc1NC(=O)c1ccc(=O)[nH]c1`?
VDR inhibitor: -21%; Mito fusion yeast: 0%; PLK1 PBD inh: 30µM*; GLS inhibitor: 2%; GCN5L2 inh: -1%; PKM2 activator: -6%

What do the screens show for `CN(C)c1ccc(-c2nc3ccccc3n2C)cc1`?
VDR inhibitor: 0%; Mito fusion yeast: -12%; PLK1 PBD inh: 27µM*; GLS inhibitor: 50%; GCN5L2 inh: -7%; PKM2 activator: -46%

How did CC1CCCC(NC(=O)CCS(=O)(=O)c2cc3c(cc2Cl)NC(=O)CO3)C1C (stereo not drawn) do in these assays?
VDR inhibitor: -13%; Mito fusion yeast: -10%; PLK1 PBD inh: 27µM*; GLS inhibitor: -3%; GCN5L2 inh: -3%; PKM2 activator: 0%[0.46 µM]

How did C/C1=C2/[N-]C(C(CC(N)=O)[C@@]2(C)CCC(=O)NCC(C)OP(=O)([O-])O[C@H]2[C@@H](O)[C@@H](n3cnc4cc(C)c(C)cc43)O[C@@H]2CO)[C@]2(C)N=C(/C(C)=C3N=C(/C=C4N=C1C(CCC(N)=O)C\4(C)C)[C@@H](CCC(N)=O)[C@]\3(C)CC(N)=O)[C@@H](CCC(N)=O)[C@]2(C)CC(N)=O.CC(=O)O.[Co] (stereo partly drawn) do in these assays?
VDR inhibitor: 10µM*; GLS inhibitor: -14%; GCN5L2 inh: -16%

How did CCOC(=O)c1c(C)[nH]c(C(=O)CSc2nnc(C3CC3)n2N)c1C do in these assays?
VDR inhibitor: inconclusive; Mito fusion yeast: 0%; PLK1 PBD inh: 24µM*; GLS inhibitor: 29%; GCN5L2 inh: -5%; PKM2 activator: -3%

What do the screens show for `Cn1c(=O)[nH]c(=O)c2c1[nH]c(=S)n2Cc1ccc(Cl)cc1`?
VDR inhibitor: inconclusive; Mito fusion yeast: 9%; PLK1 PBD inh: 12µM*; GLS inhibitor: inconclusive; GCN5L2 inh: inconclusive

Results for O=C(Nc1cccc(Cl)c1)N1CCN2C(=O)c3ccccc3C12c1ccccc1 (stereo not drawn) ?
VDR inhibitor: -14%; Mito fusion yeast: 3%; PLK1 PBD inh: 12µM*; GLS inhibitor: -30%; GCN5L2 inh: -13%; PKM2 activator: 5%

What do the screens show for `COc1ccc(CNC(=O)C(c2ccc(C)o2)N(Cc2cccs2)C(=O)Cc2cccs2)cc1` (stereo not drawn)?
VDR inhibitor: -7%; Mito fusion yeast: 21%; PLK1 PBD inh: -10%; GLS inhibitor: 0%; GCN5L2 inh: -8%; PKM2 activator: 10µM*

What do the screens show for `Nc1ccc2cc3[nH]c4cc(N)ccc4c3nc2c1`?
VDR inhibitor: 33%; PLK1 PBD inh: 2.4µM*; GLS inhibitor: -1%

How did Cc1ccc(Nc2nc(=O)c3cccnc3s2)cc1 do in these assays?
VDR inhibitor: 22%; Mito fusion yeast: 8%; PLK1 PBD inh: -5%; GLS inhibitor: 4%; GCN5L2 inh: -3%; PKM2 activator: -2%

Results for Cc1ccccc1Cn1c(=O)n(-c2ccc(Cl)cc2)c(=O)c2c3c(sc21)CCCC3 ?
VDR inhibitor: -10%; GLS inhibitor: 0%; GCN5L2 inh: -3%

Results for O=[N+]([O-])c1cccc(-c2nc(NCc3ccccc3)c3ccccc3n2)c1 ?
VDR inhibitor: -12%; Mito fusion yeast: 3.2µM*; PLK1 PBD inh: -10%; GLS inhibitor: -2%; GCN5L2 inh: -18%; PKM2 activator: -2%

How did CCOC(=O)c1c(-c2cccc([N+](=O)[O-])c2)csc1NC(=O)C1CC1 do in these assays?
VDR inhibitor: 3%; Mito fusion yeast: 10%; PLK1 PBD inh: -12%; GLS inhibitor: 2%; GCN5L2 inh: -8%; PKM2 activator: 1%

How did CCOc1ccc(C(C)NC(=S)NC2CCCCC2)cc1OCC (stereo not drawn) do in these assays?
VDR inhibitor: -11%; Mito fusion yeast: -2%; PLK1 PBD inh: 1%; GLS inhibitor: 0%; GCN5L2 inh: 1%; PKM2 activator: -2%

Results for O=C(c1ccc2c(=O)n(Cc3ccco3)c(=S)[nH]c2c1)N1CCN(c2ccccc2)CC1 ?
VDR inhibitor: -11%; Mito fusion yeast: -2%; PLK1 PBD inh: -13%; GLS inhibitor: 30%; GCN5L2 inh: -16%; PKM2 activator: 13µM*

Results for COc1ccc(C(=O)Oc2ccc3oc(=O)sc3c2)cc1 ?
VDR inhibitor: inconclusive; Mito fusion yeast: 28%; PLK1 PBD inh: -24%; GLS inhibitor: -9%; GCN5L2 inh: -3%; PKM2 activator: 10%

What do the screens show for `CC(C)c1nc2sc3c(=O)[nH]c(=S)[nH]c3c2c2c1CCCC2`?
VDR inhibitor: 71µM*; Mito fusion yeast: 21%; PLK1 PBD inh: 24µM*; GLS inhibitor: -4%; GCN5L2 inh: -6%; PKM2 activator: -3%

How did Cc1ccccc1NC(=S)Nc1cccc2cnccc12 do in these assays?
VDR inhibitor: -2%; Mito fusion yeast: -12%; PLK1 PBD inh: inconclusive; GLS inhibitor: 5%; GCN5L2 inh: -2%

What do the screens show for `CCN(Cc1ccccc1)c1ccc(/C=N/NS(=O)(=O)c2ccc(C)c([N+](=O)[O-])c2)cc1`?
VDR inhibitor: inconclusive; Mito fusion yeast: 13%; PLK1 PBD inh: 24µM*; GLS inhibitor: 15%; GCN5L2 inh: -16%; PKM2 activator: -5%

How did Cn1c(=O)c2[nH]c(SCCN3CCOCC3)nc2n(C)c1=S do in these assays?
VDR inhibitor: 28µM*; PLK1 PBD inh: 27µM*; GLS inhibitor: 6%

What do the screens show for `O=C(/C=C/c1cccc([N+](=O)[O-])c1)OCC(=O)N1CCCCC1`?
PLK1 PBD inh: -4%; GLS inhibitor: 2%

How did NS(=O)(=O)c1ccccc1 do in these assays?
VDR inhibitor: -3%; Mito fusion yeast: -6%; PLK1 PBD inh: -18%; GLS inhibitor: 11%; GCN5L2 inh: 6%; PKM2 activator: -3%

What do the screens show for `Cc1cc(S(=O)(=O)NCc2ccncc2)c(C)cc1Br`?
VDR inhibitor: -1%; Mito fusion yeast: -2%; PLK1 PBD inh: -6%; GLS inhibitor: 18%; GCN5L2 inh: -18%; PKM2 activator: -20%
